Screening data deposited in PubChem BioAssay by National Center for Advancing Translational Sciences (NCATS).
IL-1B inflam inh: inflammasome signaling inhibition, IL-1 beta readout | activity change, % at 57.5 µM | 4.7% of 360,000 active | THP-1 LPS/ATP IL-1B secretion, AlphaLISA, 16 h; active compounds read low; in the data active means activity change below about -50%; inconclusive means mostly about -30% to -49%
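THP-1 cells pretreated 1 hr with compounds (up to 57.5 uM final), then stimulated with LPS (250 ng/mL final) plus ATP (1.25 mM final); secreted IL-1B measured by AlphaLISA after 16 hr, decreased signal indicating inhibition.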
HT1080 IDH1KD tx: toxicity to HT-1080 IDH1 knockdown cells (counter line). HT-1080 IDH1 knockdown viability, ATP luminescence, 48 h. Potency, µM (series often up to 46.1 µM), for the others: at the highest dose activity, negative = toxicity, hits mostly cytotoxic. 2% of 360,000 active. AID 686971;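 further: potency means the concentration at half of the fitted maximal effect; 0% = DMSO wells and -100% = cell-free medium wells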
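Assay cells: HT-1080 with IDH1 knockdown, 750 per well, RPMI/5% FBS. Exposure: 48 h at 37 °C following 2 h pre-incubation. Read: CellTiter-Glo luminescence; fitted concentration-response, curve class assigned.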
HT1080-NT tox: kills 2HG-producing HT-1080-NT fibrosarcoma cells; AID 686970; Potency, µM (top dose mostly 46.1 µM), for the others: at the top dose activity, negative = less viability, usual class: cytotoxic; 1.6% of 360,000 active; HT-1080-NT fibrosarcoma viability, CellTiter-Glo ATP luminescence, 48 h;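 further: NT is the 2HG producing partner of a matched IDH1 knockdown line; potency means the concentration at half of the fitted maximal effect; 0% = DMSO-treated cells and -100% = media-only wells without cells; nearly all actives have a fitted effect of over 55% in size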
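750 cells/well, RPMI + 5% FBS; 2 h settle, compound pin-transfer, 48 h at 37 degrees C. CellTiter-Glo 10 min RT, luminescence. Normalized to DMSO and media-only wells.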
DT40 TDP1 CPT: growth inhibition of DT40 Tdp1-/-;hTDP1 cells with camptothecin (screen for TDP1 inhibitors). 12% of 420,000 active. chicken DT40 Tdp1-/-;hTDP1 cells + 20 nM CPT, ATP luminescence, 48 h. Potency, µM (titrated, usually from 46.2 µM), for the others: top-dose activity change, negative = growth inhibition, most hits filed as inhibitors; further: potency means the concentration at half of the fitted maximal effect; nearly all actives have a fitted effect of over 55% in size
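Chicken DT40 Tdp1-/- cells complemented with human TDP1, 400 cells/well, exposed to compounds plus 20 nM camptothecin for at least 48 h at 37 C; viability read as ATP content by CellTiter-Glo luminescence.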
TDP1 cell noCPT: qHTS for Inhibitors of human tyrosyl-DNA phosphodiesterase 1 (TDP1): qHTS in cells in absence of CPT. Potency, µM (doses to about 46.2 µM), inactives show top-dose activity change, negative = growth inhibition, usual class: inhibitors. 15% of 420,000 active. DT40 Tdp1-/- hTDP1 cells, no CPT, ATP luminescence, 48 h. AID 686978, 2013; further: potency means the concentration at half of the fitted maximal effect; nearly all actives have a fitted effect of over 55% in size
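Growth of hTDP1-complemented DT40 Tdp1-knockout cells is measured by ATP luminescence after at least 48 hr compound exposure at 37 °C, with DMSO substituting for the 20 nM CPT used in the parallel screen.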
* marks the source's active call; other numbers are inactive results; ? = inconclusive; . = no result shown; ! = not active in a repeat; [ ] = remark or other dose. An excerpt weighted towards active compounds, which were near 19% of everything screened. Unless noted, the call rests on the fitted dose curve; in most records, active means well fitted curve in the direction sought with a large enough effect; inconclusive means small, poorly fitted or top-dose-only effect, or another doubt; inactive means no such curve, though single readings can be large; an effect the other way counts as inactive or inconclusive. Unless noted, on the % scale 0 is the no-effect control and ±100 the full control effect.

SMILES | IL-1B inflam inh | HT1080 IDH1KD tx | HT1080-NT tox | DT40 TDP1 CPT | TDP1 cell noCPT
CC1CCc2c(sc(NC(=O)Cc3ccccc3)c2C(=O)Nc2ccc(Cl)cc2)C1 (centres undefined) | . | . | . | 14.6µM* | ?
CC1CCCN(S(=O)(=O)c2ccc(NC(=O)CN3C(=O)NC(C)(c4ccccc4)C3=O)cc2)C1 (centres undefined) | -51.9* | -3.3% | -3.6% | -28.2% | ?
CCOC(=O)N1CCN(C(c2cc3ccccc3o2)c2nnnn2C(C)(C)C)CC1 (centres undefined) | 3.4 | 3.3% | 9.6% | -4.5% | ?
O=Cc1ccc2[nH]ccc2c1 | . | . | . | 6.7% | -1.9%
NC1=NC2(CCCCC2)N=C(Nc2ccc(Br)cc2)N1 | -101.7* | -19.1% | -11.8% | ? | ?
Cc1cccc(CCn2c(=O)c3ccccc3n(Cc3ccccc3C)c2=O)c1 | . | . | . | 14.6µM* | 16.4µM*
CCc1ccc2c(c1)NC(=O)C2(C)Cc1cccc(F)c1 (centres undefined) | -1.1 | -12.1% | -10.4% | ? | ?
Cc1ccc(CNS(=O)(=O)c2cc(Br)cc3c2N(C(=O)C2CC2)CC3)cc1 | . | . | . | -9.8% | -23.4%
CCN(Cc1ccncc1)C(=O)c1cc(COc2ccc(F)cc2Cl)on1 | -3.8 | 2.9% | 0.4% | 16.4µM* | ?
O=C(O)c1cc2c(s1)-c1ccccc1OC2 | 9.9 | -1.3% | 1.7% | -22.5% | -21.5%
CC1(C)Cc2c(c(N3CCCC3)nc3sc4c(N5CCN(CCO)CC5)ncnc4c23)CO1 | -61.1* | -5.3% | ? | 16.4µM* | 11.2µM*
O=C(CCN1C(=O)/C(=C/c2ccccc2F)SC1=S)NC1C=CS(=O)(=O)C1 (centres undefined) | -23.5 | -9.8% | 6.5% | -7.0% | ?
O=C(NCCc1cccs1)Nc1ccc2nc([C@@H]3O[C@H](CO)[C@@H](O)[C@H]3O)[nH]c2c1 | 0.0 | 13.1% | 15.6% | -11.6% | -13.6%
O=C(C1=C[C@H](c2ccc(Br)cc2)C[C@H](OCCCCO)O1)N1CCN(Cc2ccc3c(c2)OCO3)CC1 | ? | -18.0% | -19.4% | 18.4µM* | 16.4µM*
Cc1ccc(CNC(=O)c2ccc(Cn3c(=O)c4ccccc4n(CC(=O)Nc4c(C)cc(C)cc4C)c3=O)cc2)cc1 | . | . | . | 6.51µM* | 4.61µM*
c1ccc(OCc2noc(CN3CCC(C4CCCCC4)C3)n2)cc1 (centres undefined) | -16.1 | -1.8% | -4.6% | ? | ?
C[C@]12CC[C@@H]3c4ccc(O)cc4CC[C@H]3[C@@H]1CC[C@@H]2O | 24.4 | ? | ? | ? | 23.1µM*
Cc1ccc(C)c(-n2c3nc(=O)[nH]c(=O)c-3cc3cc([N+](=O)[O-])ccc32)c1 | -99.3* | 5.17µM* | 6.51µM* | 1.16µM* | 0.82µM*
CCOc1cc(/C=N/NC(=O)c2ccc(CN3CCOCC3)cc2)ccc1OCc1ccccc1 | 41.9 | -1.2% | 0.4% | ? | 18.4µM*
CCc1ccc(-c2nc3c(c(SCc4ccc(F)cc4)n2)Cc2c(CO)cnc(C)c2O3)cc1 | . | . | . | -4.3% | -18.7%
Cc1cccc(CCn2c(=O)c3ccccc3n(Cc3cccc(F)c3)c2=O)c1 | . | . | . | 18.4µM* | 23.1µM*
CCN(CCn1cccn1)C(=O)c1cc(COc2cc(C)ccc2C)on1 | 10.4 | -17.1% | -11.4% | 18.4µM* | ?
Cc1nc2ccc(NC(=O)c3ccc(C)c(S(=O)(=O)N4CCOCC4)c3)cc2s1 | -22.7 | -1.1% | -4.7%[9.24 µM] | 18.4µM* | ?
CCSc1ncc(Cl)c(C(=O)N(Cc2ccc(N(C)C)cc2)Cc2ccco2)n1 | . | . | . | ? | 20.6µM*
CCOC(=O)/C=C/C(=O)Nc1nccs1 | -85.9* | -6.6% | -17.3% | 7.31µM* | 3.66µM*
SMILES | IL-1B inflam inh | HT1080 IDH1KD tx | HT1080-NT tox | DT40 TDP1 CPT | TDP1 cell noCPT
Cc1ccc(N2CCN(C(=O)C(=O)c3cccc(Br)c3)CC2)cc1 | -9.2 | -1.8% | -4.4% | ? | ?
Cc1ccc(C)c(NC(=O)CSc2nnc3n2CCCCC3)c1 | 7.9 | 10.9% | 15.1% | -7.6% | -4.3%
CC(=O)Nc1ccc(C=NNC(=O)CCCC(=O)NN=Cc2ccc(NC(C)=O)cc2)cc1 | 12.2 | 16.5% | 4.5% | -0.8% | -4.3%
COc1cc(C2CC(=O)c3cnc(NC(=O)c4ccco4)nc3C2)cc(OC)c1OC (centres undefined) | -17.0 | 20.7% | 1.1% | 4.4% | -0.9%
CCC(=O)Oc1ccc(C/C(=N\O)c2ccc(O)cc2O)o1 | -2.1 | ? | ? | ? | 18.4µM*
COc1ccc(CC(=O)OC(C)C(=O)Nc2c(C)n(C)n(-c3ccccc3)c2=O)cc1OC (centres undefined) | 13.8 | 7.7% | 3.7%[9.24 µM] | -2.1% | 12.1%
CC1=NN(Cc2ccccc2)C(=O)C1C(c1ccc(Cl)cc1)C(C#N)C#N (centres undefined) | -29.3 | -0.1% | -24.8% | 10.3µM* | 10.3µM*
CN(C)c1ncc2ncc(=O)n(C3CC3)c2n1 | . | . | . | ? | -30.0%
CC(=O)N1CCN(C(=O)c2[nH]c(C(F)(F)F)nc2-c2ccccc2)CC1 | 0.0 | 19.6% | 6.0% | -4.3% | -12.8%
O=C(Nc1ccc(-c2cn3ccsc3n2)cc1)c1ccc(F)c(S(=O)(=O)N2CCOCC2)c1 | 53.6 | -15.1% | -6.5% | ? | 23.1µM*
O=C1N=c2ccccc2=C1c1c(O)n(-c2cccc(F)c2)[nH]c1=O | -2.7 | -1.1% | 0.4% | 20.6µM* | ?
COC(=O)C12CCC(C)(c3nc4ccccc4nc31)C2(C)C (centres undefined) | 18.2 | 8.0% | 24.0% | 1.2% | ?
Cc1ccc(NC(=O)Cn2c(=O)n(CCCCC(=O)NCc3ccccc3Cl)c(=O)c3ccccc32)cc1 | . | . | . | ? | 23.1µM*
Cc1ccc(-c2ccc(=O)n(Cc3cccc(Br)c3)n2)cc1 | -77.6* | -12.1% | -22.0% | -1.3% | -18.4%
Cc1ccc(C)c(N2CCN(C(=O)c3cc(C)nc4c3c(C)nn4-c3ccccc3)CC2)c1 | . | . | . | ? | 18.4µM*
CC(C)(C)c1ccc2c(c1)OC(C(=O)N/N=C/c1ccc([N+](=O)[O-])o1)CO2 (centres undefined) | -8.5 | ? | -25.2% | 16.4µM* | 11.6µM*
COc1ccc(-n2c(=O)c3ccccc3n(Cc3cccc(C)c3)c2=O)cc1OC | 21.3 | 0.0% | -6.5% | -1.8% | -22.4%
COCCNC(=O)Cn1cnc2ccc(S(=O)(=O)N3CCC(C)CC3)cc2c1=O | 26.8 | 17.7% | 9.1% | -4.0% | -6.9%
O=[N+]([O-])c1ccccc1CN1CCN(Cc2ccccn2)CC1 | -9.2 | 1.2% | 3.1% | 25.9µM* | ?
